# Test results taken from publication PMC4336329 (PLoS ONE, 2015).
# The whole screen tested about 310,000 compounds, of which about 14,000 (4.5%) showed an effect of 50% or more. The effect is printed as a negative number. What follows is part of a selection rich in strong results, with near analogues and random picks from the rest.
# Molecular target: human ether-à-go-go-related gene (hERG) potassium channel (human, UniProt Q12809)
# Assay: primary screen, population patch clamp on CHO cells stably expressing hERG; higher = less effect of the substance
# Protocol: Briefly, Chinese hamster ovary (CHO) cells stably expressing the hERG channel were dislodged from tissue culture flasks and dispensed into PPC plates. […] During the recording, background leak currents were estimated by a 100 ms step to -80 mV from an initial holding potential of -70 mV and subtracted from the subsequent current measurement. The campaign was conducted in two phases using slight differences in recording protocol. In the first phase, the initial voltage pulse used a 100 ms step to -30 mV from a holding potential of -70 mV, a 2 s conditioning step to +25 mV, and a 2 s test step to -30 mV. During the second phase of the screen, the potential during the conditioning step was raised to +45 mV. In both phases of the campaign, a secondary voltage pulse was applied using the same parameters as the second phase initial pulse. The initial and secondary pulses were applied in the absence of compound, and upon application of 1 μM and 10 μM test concentrations. […]
# 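Further: peak tail current of the secondary pulse compared with the same well before compound.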
# Sequence of human ether-à-go-go-related gene (hERG) potassium channel (Q12809 whole entry, looked up): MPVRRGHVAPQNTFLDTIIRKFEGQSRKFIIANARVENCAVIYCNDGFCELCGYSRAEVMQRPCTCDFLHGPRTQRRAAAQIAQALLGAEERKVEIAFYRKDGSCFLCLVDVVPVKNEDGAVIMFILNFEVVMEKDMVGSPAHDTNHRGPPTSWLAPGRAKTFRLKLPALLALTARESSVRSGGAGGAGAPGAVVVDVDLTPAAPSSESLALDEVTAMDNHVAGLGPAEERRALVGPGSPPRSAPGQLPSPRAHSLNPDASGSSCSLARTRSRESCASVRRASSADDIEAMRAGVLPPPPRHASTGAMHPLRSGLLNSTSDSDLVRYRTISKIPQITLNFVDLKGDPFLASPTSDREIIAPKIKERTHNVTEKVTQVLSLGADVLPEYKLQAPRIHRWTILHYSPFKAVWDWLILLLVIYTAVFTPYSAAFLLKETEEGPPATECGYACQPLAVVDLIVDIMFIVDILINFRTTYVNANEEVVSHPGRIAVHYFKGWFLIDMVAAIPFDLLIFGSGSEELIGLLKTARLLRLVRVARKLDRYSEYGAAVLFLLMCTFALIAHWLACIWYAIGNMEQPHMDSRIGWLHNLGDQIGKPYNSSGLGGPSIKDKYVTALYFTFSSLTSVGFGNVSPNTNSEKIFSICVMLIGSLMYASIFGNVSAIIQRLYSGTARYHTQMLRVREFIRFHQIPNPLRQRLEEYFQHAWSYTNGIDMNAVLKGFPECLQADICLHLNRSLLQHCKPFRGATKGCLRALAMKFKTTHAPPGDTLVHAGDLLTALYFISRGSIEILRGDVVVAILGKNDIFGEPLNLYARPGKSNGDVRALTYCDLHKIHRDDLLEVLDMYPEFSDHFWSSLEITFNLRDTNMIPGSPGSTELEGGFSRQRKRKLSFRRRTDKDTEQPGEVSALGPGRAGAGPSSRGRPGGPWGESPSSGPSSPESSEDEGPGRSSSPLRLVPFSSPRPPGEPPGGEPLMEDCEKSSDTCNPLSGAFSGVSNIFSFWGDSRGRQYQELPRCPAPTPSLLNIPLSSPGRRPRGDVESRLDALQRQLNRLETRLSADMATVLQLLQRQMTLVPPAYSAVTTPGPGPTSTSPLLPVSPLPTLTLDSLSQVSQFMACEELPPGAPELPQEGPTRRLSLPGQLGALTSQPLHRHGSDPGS
row,SMILES,"hERG current change (%, negative = inhibition) at 10uM"
1,S=c1nc(C2CCCCC2)n(-c2ccccc2)[nH]1,15.6%
2,Cc1ccc(C(=O)Oc2coc(CSc3nnc(NC(=O)C4CC4)s3)cc2=O)cc1,16.6%
3,COc1ccc(N/C(C)=C2/C(=O)C(=O)N(CCO)C2c2ccc([N+](=O)[O-])cc2)cc1 (stereo not drawn),-67.3%
4,COc1ccc(CNC(=O)CN(C)S(=O)(=O)c2ccc(Cl)cc2)cc1,-20.4%
5,CC(=O)N(\C=C/C=C/C=C1\Sc2ccccc2C1=O)c1ccccc1,-3.47%
6,CC(C)(C)C(=O)NC1CCN(C(=O)N2CCCC2)CC1,10.2%
7,O=c1c2ccccc2nc(SCc2ccccc2)n1Cc1ccco1,1.3%
8,O=C(Nc1ccnn1C1CCN(Cc2ccc(CO)o2)CC1)c1ccccc1,1.16%
9,NC1=NC(=O)C(Cc2ccccc2)S1 (stereo not drawn),2.01%
10,O=C(Nc1cccc(C(F)(F)F)c1)C1CCCN1S(=O)(=O)c1cccc2cccnc12 (stereo not drawn),-12.4%
11,COc1cc(/C=C/C(=O)O)cc(S(=O)(=O)Nc2ccccc2SC)c1OC,15.5%
12,COc1cccc(CN(C)CC(=O)NCc2ccccc2Cl)c1,-5.14%
13,Cc1cccc(NC(=S)N2CCC(N(C)CC3CCCO3)CC2)c1 (stereo not drawn),-32.3%
14,COc1cccc(NC(=O)c2ccccc2-c2ccccc2C(=O)O)c1,10.1%
15,Cc1cc(C)cc(OCC(=O)NCC2CCCO2)c1 (stereo not drawn),-11.8%
16,COc1ccc(C(CNC(=O)COc2cc(C)ccc2Cl)N2CCCCC2)cc1 (stereo not drawn),1.57%
17,CCCCNc1nc2c(c(=O)[nH]c(=O)n2C)n1CCOc1ccccc1,3.6%
18,Cc1c(C(=O)C(=O)N2CCN(Cc3ccc4c(c3)OCO4)CC2)c2ccccc2n1C,-8.7%
19,CC(=O)NC(=O)COC(=O)/C=C/c1c(C)nn(Cc2c(Cl)cccc2Cl)c1Cl,-2.82%
20,Cc1c(N(C)C)nc2ccccc2c1N.O=C(O)C(=O)O,-46.5%

row,SMILES,"hERG current change (%, negative = inhibition) at 10uM"
1,CC(=O)NCCC(=O)N1CCCC(C(=O)c2ccc3c4c(cccc24)CC3)C1 (stereo not drawn),-18.5%
2,COc1ccc(N2CCN(c3ccc(NC(=O)C4CCCCC4)cc3C#N)CC2)cc1,15.2%
3,COc1ccc(NC(=O)CN(C2CCCCC2)S(C)(=O)=O)cc1Cl,-18.4%
4,COc1cccc(OCC(O)CN2CC(C)CC(C)C2)c1.Cl (stereo not drawn),-13.5%
5,CN(C(=O)CS(=O)(=O)c1cn(CC(=O)N2CCOCC2)c2ccccc12)c1ccccc1,0.304%
6,CC(C)NC(=O)CSc1nc(N)c(NC(=O)c2ccco2)c(=O)[nH]1,14.7%
7,C=CCn1c(SCC(=O)NCCO)nc2sc(C)c(C)c2c1=O,11.6%
8,COc1cccc(NC(=O)CN(C)C(C)C(=O)Nc2ccc(S(=O)(=O)N3CCCC3)cc2)c1 (stereo not drawn),-0.933%
9,O=C(Cc1ccccc1F)OCN1C(=O)c2ccccc2C1=O,21.5%
10,O=C1CSC(c2ccccc2)N1c1ccc(F)cc1F (stereo not drawn),4.37%
11,S=C(Nc1ccccc1)Nc1nccs1,24.4%
12,COc1ccc(/C=N/Nc2cc(C)nc3ccc(Br)cc23)cc1,-35.1%
13,O=C(CC1C(=O)NCCN1Cc1ccoc1)NCCc1ccc(Cl)cc1 (stereo not drawn),-53.7%
14,COc1ccc(C(C)(C)C)cc1NC(=O)c1cccc(S(=O)(=O)N2CCN(C(C)=O)CC2)c1,11.5%
15,COc1ccc(CCN(C)C(=O)CCCN2C(=O)c3cccc4cccc(c34)C2=O)cc1OC,-35.5%
16,COc1cc(/C=C/c2ccc3c(Br)cc(Br)c(O)c3n2)ccc1O,17.2%
17,Cc1cc(C(=O)COC(=O)CN(C)S(=O)(=O)c2ccc(Cl)cc2)c(C)n1CC1CCCO1 (stereo not drawn),-55.2%
18,CCCN1C2=C(C(=O)CCC2)C(c2ccc(O)c(Br)c2)C2=C1CCCC2=O,-18.1%
19,N#Cc1ncc(-c2ccc3c(c2)OCCOCCOCCOCCO3)nc1C#N,-69%
20,CC1=NN(c2ccccc2)C(=O)C1C(=O)c1cc([N+](=O)[O-])cc([N+](=O)[O-])c1 (stereo not drawn),2%

row,SMILES,"hERG current change (%, negative = inhibition) at 10uM"
1,CC(C)NC(=O)C(=O)Nc1cc2c3c(c1)CCC(=O)N3CCC2,11.4%
2,CCOC(=O)C1(CCc2ccccc2)CCN(Cc2ccccn2)CC1,-74.3%
3,Cn1c(CN2CCCC2)nc2cc(NC(=O)COc3ccc(Cl)cc3)ccc21,-69.2%
4,CC(C)N1CCN(Cc2cccc([N+](=O)[O-])c2)CC1,-2.13%
5,COc1ccc(C(=O)N/N=C/c2ccc(OC(=O)c3cccc4ccccc34)c([N+](=O)[O-])c2)cc1,3.57%
6,COc1ccc2[nH]c(=O)c(CN(CCO)S(=O)(=O)c3c(C)ccc4nsnc34)cc2c1,-3.86%
7,Cc1ccccc1OCCC(=O)OCC(=O)c1c(N)n(CC(C)C)c(=O)n(C)c1=O,-75.2%
8,CCOc1ccc(N(C(=O)c2ccc(S(=O)(=O)N3CCCC3)cc2)C2C=CS(=O)(=O)C2)cc1 (stereo not drawn),-51.9%
9,CCN(CC(=O)NCc1cccs1)C(=O)c1ccc(-c2ccccc2F)o1,-71.6%
10,Cc1ccc(S(=O)(=O)N(C)C)cc1NC(=O)CSc1nnnn1-c1ccc(O)cc1,-20.9%
11,COc1cc(OC)cc(C(=O)NCC(=O)N2CCCCC2)c1,9.25%
12,CCOc1ccccc1NC(C)C(=O)Nc1cc(C(F)(F)F)ccc1N1CCOCC1 (stereo not drawn),-6.23%
13,OCCOCCn1c(C(CO)Nc2nc(-c3ccccc3Br)cs2)nc2ccccc21 (stereo not drawn),-72%
14,CCOC(=O)C1CCN(c2nc3c(C)cccn3c(=O)c2/C=C(\C#N)S(=O)(=O)c2ccccc2)CC1,-18.1%
15,C[n+]1ccccc1COc1ccc(C(C)(C)C)cc1.Cc1ccc(S(=O)(=O)[O-])cc1,2.84%
16,O=C(COC(=O)c1c2c(nc3ccccc13)CCCC2)Nc1ccc2c(c1)OCO2,3.1%
17,c1ccc2c(c1)ncn2-c1ncnc2sc3c(c12)CCCC3,-27.2%
18,O=C(CSc1nc2ccccc2c(=O)n1CCCN1CCOCC1)c1c[nH]c2ccccc12,-54%
19,CCN(CC)CC(=O)Nc1ccc(C)cc1C(=O)c1ccccc1,-19.5%
20,COc1ccc(C(=O)C2CCCN(Cc3c[nH]c4ccccc34)C2)c(OC)c1 (stereo not drawn),-70.8%
